Reference: the supplement of paper PMC9262897, “Low-cost anti-mycobacterial drug discovery using engineered E. coli” (Nature Communications, 2022)
Counter-ions that a name gives are not always drawn. ± gives the standard deviation of the averaged measurements.

What follows are compounds tested on E. coli TESEC Alr+ wild-type control (assay: growth (OD600 after 10 h); higher = more growth (less inhibition)). Conditions: compound 0.1 mM; raw OD600 reference: median of DMSO wells 0.49, cell-free background 0.052.
Experimental: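 TESEC Mtb Alr E. coli (ΔaraC ΔtolC ΔentC Δalr ΔdadX, arabinose-inducible Mtb Alr) or the Alr+ wild-type control strain, grown in defined M9-fructose medium without D-alanine in 96-well plates with Prestwick library compounds at 0.1 mM and 1% DMSO. Low Alr induction is 0.1 µM arabinose and high induction is 10 mM arabinose.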

Row | Compound | growth
1 | C=C1/C(=C\C=C2/CCC[C@]3(C)[C@@H]([C@H](C)/C=C/[C@@H](O)C4CC4)CC[C@@H]23)C[C@@H](O)C[C@@H]1O [Calcipotriene] | 0.0607 ± 0.0046
2 | CCN(CC)Cc1cc(Nc2ccnc3cc(Cl)ccc23)ccc1O [Amodiaquin dihydrochloride dihydrate] | 0.527 ± 0.047
3 | CC(C)(O/N=C(\C(=O)N[C@@H]1C(=O)N2C(C(=O)[O-])=C(C[n+]3ccccc3)CS[C@H]12)c1csc(N)n1)C(=O)O [Ceftazidime pentahydrate] | 0.0473 ± 0.00053
4 | Cc1cc(C2CCCCC2)n(O)c(=O)c1 [Ciclopirox ethanolamine] | 0.0666 ± 0.0021
5 | NCCCCCC(=O)O [Aminocaproic acid] | 0.463 ± 0.025
6 | CCN(CC)CC#CCOC(=O)C(O)(c1ccccc1)C1CCCCC1 (stereo not given) [Oxybutynin chloride] | 0.41 ± 0.043
7 | CC(C)N1CCN(c2ccc(OCC3COC(Cn4cncn4)(c4ccc(Cl)cc4Cl)O3)cc2)CC1 (stereo not given) [Terconazole] | 0.462 ± 0.031
8 | CC[N+](C)(CC)CCOC(=O)C1c2ccccc2Oc2ccccc21 [Methantheline bromide] | 0.592 ± 0.017
9 | c1ccc(-c2ccc(C(c3ccccc3)n3ccnc3)cc2)cc1 (stereo not given) [Bifonazole] | 0.0548 ± 0.0039
10 | COC1=C(OC)C(=O)C(CCCCCCCCCCO)=C(C)C1=O [Idebenone] | 0.0491 ± 0.0001
11 | COc1cc(-c2ccc(=O)[nH]n2)ccc1OC(F)F [Zardaverine] | 0.442 ± 0.044
12 | OC(CCN1CCCCC1)(c1ccccc1)c1ccccc1 [Pridinol methanesulfonate salt] | 0.469 ± 0.027
13 | CCOCCn1c(N2CCCN(C)CC2)nc2ccccc21 [Emedastine] | 0.514 ± 0.081
14 | Cc1ncc([N+](=O)[O-])n1CCO [Metronidazole] | 0.426 ± 0.033
15 | NC(=O)c1ccc[n+]([C@@H]2O[C@H](COP(=O)([O-])OP(=O)(O)OC[C@H]3O[C@@H](n4cnc5c(N)ncnc54)[C@H](O)[C@@H]3O)[C@@H](O)[C@H]2O)c1 [Nadide] | 0.564 ± 0.14
16 | NCCc1cc[nH]n1 [Betazole hydrochloride] | 0.494 ± 0.066
17 | CCCCOc1ccc(C(=O)CCN2CCCCC2)cc1 [Dyclonine hydrochloride] | 0.449 ± 0.034
18 | CCCN[C@H]1CCc2nc(N)sc2C1 [Pramipexole dihydrochloride] | 0.64 ± 0.0092
19 | CO/N=C(\C(=O)N[C@@H]1C(=O)N2C(C(=O)O)=C(C[N+]3(C)CCCC3)CS[C@H]12)c1csc(N)n1 [Cefepime hydrochloride] | 0.0488 ± 0.0038
20 | O=C1c2c(O)cccc2Cc2cccc(O)c21 [Anthralin] | 0.339 ± 0.015

Row | Compound | growth
21 | Cc1c(NC(C)C)c(=O)n(-c2ccccc2)n1C [Isopyrin hydrochloride] | 0.44 ± 0.036
22 | COc1ccc(OC)c(C(O)CNC(=O)CN)c1 (stereo not given) [Midodrine hydrochloride] | 0.482 ± 0.043
23 | Cc1c(C)c2c(c(C)c1O)CCC(C)(C(=O)O)O2 (stereo not given) [Trolox] | 0.579 ± 0.053
24 | CN(C)C(=N)NC(=N)N [Metformin hydrochloride] | 0.447 ± 0.052
25 | CN(C)C/C=C(/c1ccc(Br)cc1)c1cccnc1 [Zimelidine dihydrochloride monohydrate] | 0.445 ± 0.04
26 | CN(C)CCOC(=O)C(c1ccccc1)C1(O)CCCC1 (stereo not given) [Cyclopentolate hydrochloride] | 0.54 ± 0.099
27 | Cc1c(C)c2c(c(C)c1O)CCC(C)(COc1ccc(CC3SC(=O)NC3=O)cc1)O2 (stereo not given) [Troglitazone] | 0.445 ± 0.029
28 | COC(=O)C1=C(C)NC(C)=C(C(=O)OC)C1c1ccccc1[N+](=O)[O-] [Nifedipine] | 0.447 ± 0.017
29 | CC1=C(CC(=O)O)c2cc(F)ccc2/C1=C\c1ccc([S+](C)[O-])cc1 (stereo not given) [Sulindac] | 0.364 ± 0.036
30 | CC(C)[C@H]1CC[C@H](C(=O)N[C@H](Cc2ccccc2)C(=O)O)CC1 [Nateglinide] | 0.6242 ± 0.0051
31 | Cn1c(=O)c2nc[nH]c2n(C)c1=O [Theophylline monohydrate] | 0.461 ± 0.014
32 | O=c1oc2ccccc2c(O)c1Cc1c(O)c2ccccc2oc1=O [Dicumarol] | 0.191 ± 0.025
33 | CCOC(=O)[C@H](CCc1ccccc1)N[C@@H](C)C(=O)N1Cc2ccccc2C[C@H]1C(=O)O [Quinapril HCl] | 0.477 ± 0.15
34 | N[C@H]1CONC1=O [(S)-(-)-Cycloserine] | 0.558 ± 0.063
35 | CC(C)c1c(C(=O)Nc2ccccc2)c(-c2ccccc2)c(-c2ccc(F)cc2)n1CC[C@@H](O)C[C@@H](O)CC(=O)O [Atorvastatin] | 0.217 ± 0.011
36 | C[C@H]1O[C@H](O[C@H]2[C@H](O)[C@@H](O)[C@@H](O[C@@H]([C@H](O)[C@@H](O)C=O)[C@H](O)CO)O[C@@H]2CO)[C@H](O)[C@@H](O)[C@@H]1N[C@H]1C=C(CO)[C@@H](O)[C@H](O)[C@H]1O [Acarbose] | 0.458 ± 0.0055
37 | Cn1c(=O)c2[nH]cnc2n(C)c1=O [Aminophylline] | 0.513 ± 0.08
38 | CNCC(O)c1ccc(OC(=O)C(C)(C)C)c(OC(=O)C(C)(C)C)c1 (stereo not given) [Dipivefrin hydrochloride] | 0.394 ± 0.018
39 | C[C@@H]1C[C@H]2[C@@H]3C[C@H](F)C4=CC(=O)C=C[C@]4(C)[C@@]3(Cl)[C@@H](O)C[C@]2(C)[C@H]1C(=O)COC(=O)C(C)(C)C [Clocortolone pivalate] | 0.477 ± 0.013
40 | CCN1CCCC(OC(=O)C(c2ccccc2)c2ccccc2)C1 (stereo not given) [Piperidolate hydrochloride] | 0.555 ± 0.023
